Screens as filed in PubChem BioAssay.
BAZ2B block: inhibitors of human BAZ2B bromodomain. AID 504333. Q9UIF8. AlphaScreen BAZ2B-H3K14Ac peptide displacement. hit rate 4.4% among 360,000. Potency, µM (highest dose often 114 µM), for the others: at the highest dose activity change, negative = inhibition, actives largely listed as inhibitors; note: potency is the fitted concentration of half-maximal effect; % is set by controls: 0 for no effect and ±100 for the full control effect; nearly all actives have a fitted effect of over 60% in size
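AlphaScreen luminescence quantifies BAZ2B engagement of H3K14Ac peptide; the protein and biotinylated peptide are both at 50 nM final, buffer PBS pH 7.4 with 0.01% Tween-20, all steps at room temperature.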
GCN5L2 inh: blocks human GCN5L2 histone acetyltransferase; GCN5L2 HAT assay, ThioGlo1 CoA-SH fluorescence; hit rate 0.21% among 390,000; Q92830; Potency, µM (highest dose often 58.9 µM), inactives show at the top dose activity change, negative = inhibition, hits mostly inhibitors; note: potency is the fitted concentration of half-maximal effect; % is set by controls: 0 for no effect and ±100 for the full control effect
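GCN5L2 (20nM final) in 50mM HEPES, 0.1mM EDTA pH 7.5, 0.01% Tween-20 was preincubated 15 min at room temperature with compound, then given ThioGlo1 (50uM), H3(1-25) peptide (75uM) and acetyl-CoA (70uM); CoA-thiol fluorescence (Ex340/Em540) was read at 0 and 20 min.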
PLK1 PBD inh: inhibitors of human PLK1 polo-box domain binding | P53350 | hit rate 2.8% among 360,000 | Plk1 PBD binding of FITC phosphopeptide, fluorescence polarization | Potency, µM, without a hit: max response, negative = inhibition, usual class: inhibitors; note: potency is the fitted concentration of half-maximal effect; series mostly up to about 57 µM; % is set by controls: 0 for no effect and ±100 for the full control effect; nearly all actives have a fitted effect of over 65% in size
Target sequence (P53350 whole entry, looked up, the tested form may be a part): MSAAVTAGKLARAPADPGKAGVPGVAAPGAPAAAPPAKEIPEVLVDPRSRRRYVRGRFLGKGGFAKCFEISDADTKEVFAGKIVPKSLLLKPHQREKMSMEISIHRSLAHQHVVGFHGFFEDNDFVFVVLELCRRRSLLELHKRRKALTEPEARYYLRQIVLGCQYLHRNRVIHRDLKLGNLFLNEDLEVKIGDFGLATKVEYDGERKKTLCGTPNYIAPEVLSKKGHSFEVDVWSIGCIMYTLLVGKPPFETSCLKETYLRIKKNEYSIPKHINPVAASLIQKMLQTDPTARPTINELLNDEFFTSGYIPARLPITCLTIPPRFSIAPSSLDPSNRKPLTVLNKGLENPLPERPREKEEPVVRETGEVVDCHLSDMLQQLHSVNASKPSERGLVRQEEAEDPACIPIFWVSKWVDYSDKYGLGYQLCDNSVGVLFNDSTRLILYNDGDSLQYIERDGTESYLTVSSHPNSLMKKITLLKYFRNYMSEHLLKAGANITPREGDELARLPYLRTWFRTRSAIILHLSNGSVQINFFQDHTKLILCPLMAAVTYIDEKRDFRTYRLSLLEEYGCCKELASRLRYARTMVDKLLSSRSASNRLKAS
JMJD2A Tudor inh: JMJD2A Tudor domain (human) inhibition; O75164; AlphaScreen JMJD2A-Tudor / H3K4me3 peptide binding; Potency, µM (titrated, usually from 114 µM), without a hit: at the highest dose activity change, negative = inhibition, most hits filed as inhibitors; hit rate 4.4% among 390,000; AID 504339; note: potency is the fitted concentration of half-maximal effect; % is set by controls: 0 for no effect and ±100 for the full control effect; nearly all actives have a fitted effect of over 50% in size
HP1b chromo inh: blocks HP1-beta chromodomain binding to methylated histone tails | Potency, µM (highest dose often 114 µM), without a hit: top-dose activity change, negative = inhibition, most hits filed as inhibitors | hit rate 0.56% among 390,000 | AlphaScreen HP1-beta / biotin-H3K9me3 peptide binding | P83916; note: potency is the fitted concentration of half-maximal effect; nearly all actives have a fitted effect of over 70% in size
Target sequence (P83916 whole entry, looked up): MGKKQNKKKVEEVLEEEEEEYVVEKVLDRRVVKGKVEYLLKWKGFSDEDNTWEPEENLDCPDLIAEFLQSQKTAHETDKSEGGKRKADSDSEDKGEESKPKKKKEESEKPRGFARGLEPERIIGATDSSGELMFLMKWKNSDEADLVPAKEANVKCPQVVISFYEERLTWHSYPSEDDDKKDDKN
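HP1-beta protein (50 nM final) preincubated 30 min at room temperature with biotinylated H3(1-18)K9me3 peptide (50 nM) in PBS pH 7.4, 0.01% Tween-20, then compound added for 30 min. AlphaScreen streptavidin donor/nickel chelate acceptor beads (10 ug/mL final), 30 min dark, luminescence read.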
PI5P4K alpha inh: blocks human PI5P4K alpha kinase activity; P48426; PI5P4Kalpha enzyme, ADP-Glo luminescence, 60 min; hits give low values; AID 652105; max response, %; hit rate 1.2% among 330,000; active = max response of -50% or lower; inconclusive = between -30% and -50%; inactive = -30% or higher; note: value at the top dose of about 77 µM; % is set by controls: 0 for no effect and ±100 for the full control effect
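qHTS, 1536-well: enzyme/substrate mix, compound by pin tool, 5 microM ATP final; RT 60 min; ADP-Glo reagents 1 (45 min) then 2 (30 min); luminescence.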
An asterisk follows results filed as active; [ ] = remark or other dose. A selection: hits, their analogues and other compounds. The true share with any hit is near 7%. Unless noted, calls come from the whole dose curve; as a rule, active = well fitted curve in the direction sought with a large enough effect; inconclusive = small, poorly fitted or top-dose-only effect, or another doubt; inactive = no such curve, though single readings can be large; an effect the other way counts as inactive or inconclusive.

`Cc1cc[n+](-c2[nH]c(=O)sc2/C=N/NC([S-])=Nc2ccccc2)cc1` gave BAZ2B block inconclusive, GCN5L2 inh -19.4%, PLK1 PBD inh inconclusive, JMJD2A Tudor inh inconclusive, HP1b chromo inh inconclusive and PI5P4K alpha inh -76.8*.
`O=C(CCl)NC1CCCc2ccccc21` (centres undefined) gave BAZ2B block 3.9%, GCN5L2 inh -1.1%, PLK1 PBD inh 26.7µM*, JMJD2A Tudor inh 50.1µM*, HP1b chromo inh -11.3% and PI5P4K alpha inh inconclusive.
Screening CC(NC(=O)COc1ccc(N(C)S(=O)(=O)c2ccccc2)cc1)c1ccccc1 (centres undefined) returned BAZ2B block -19.7%, GCN5L2 inh -9.0%, PLK1 PBD inh -1.2%, JMJD2A Tudor inh -21.1%, HP1b chromo inh 29.1% and PI5P4K alpha inh 5.9.
O=C1c2ccccc2C(=O)N1c1ccncc1 was read as JMJD2A Tudor inh -6.1%.
For COc1cc(CN2CCC(C(=O)N3CCCC(C)C3)CC2)cc(Br)c1O (centres undefined) the results were BAZ2B block 22.4µM*, GCN5L2 inh -5.3%, PLK1 PBD inh -9.1%, JMJD2A Tudor inh inconclusive, HP1b chromo inh inconclusive and PI5P4K alpha inh -3.3.
O=C(O)CN1CCCC1=Nc1ccccc1 was read as BAZ2B block 89.1µM*, GCN5L2 inh -4.9%, PLK1 PBD inh -0.5%, JMJD2A Tudor inh -14.7% and HP1b chromo inh 37.6%.
COCCN1C(=O)N(c2cccc(OC)c2)C(=O)C1CC(=O)Nc1ccc(OC)cc1 (centres undefined) was read as BAZ2B block -21.3%, GCN5L2 inh -6.3%, PLK1 PBD inh -3.4%, JMJD2A Tudor inh -9.1%, HP1b chromo inh 27.9% and PI5P4K alpha inh -12.8.
COc1ccc(CCNCc2csc3nc4ccccc4n23)cc1OC was read as BAZ2B block inconclusive, GCN5L2 inh -3.6%, PLK1 PBD inh -3.1%, JMJD2A Tudor inh 89.1µM*, HP1b chromo inh 9.6% and PI5P4K alpha inh 2.9.
For CCc1ccccc1NC(=O)CN1C(=O)c2cccnc2Oc2ccc(Cl)cc21 the results were BAZ2B block -5.2%, GCN5L2 inh -15.8%, JMJD2A Tudor inh -24.4% and HP1b chromo inh 28.1%.
For O=C(C1COc2ccccc2O1)N1CCCC1 (centres undefined) the results were BAZ2B block -11.7%, GCN5L2 inh -6.9%, PLK1 PBD inh -6.3%, JMJD2A Tudor inh -7.7%, HP1b chromo inh 33.1% and PI5P4K alpha inh -3.0.
O=[N+]([O-])c1cc(S(=O)(=O)N2CCOCC2)ccc1OCc1ccccc1C(F)(F)F was read as BAZ2B block -21.1%, GCN5L2 inh -2.4%, PLK1 PBD inh 0.9%, JMJD2A Tudor inh -8.2%, HP1b chromo inh 20.6% and PI5P4K alpha inh -0.5.
For CCOc1ccccc1NC(=O)CC1SC(=N)N(c2ccccc2)C1=O (centres undefined) the results were BAZ2B block -9.7% and GCN5L2 inh -11.0%.
For CCc1c(C)nc2[nH]nc(NC(=O)C(F)(F)F)n2c1=O the results were BAZ2B block inconclusive, GCN5L2 inh 2.6%, PLK1 PBD inh -6.4%, JMJD2A Tudor inh 89.1µM* and HP1b chromo inh -13.9%.
`COc1cc(NC2c3ccccc3C(=O)N2Cc2ccc3c(c2)OCO3)cc(OC)c1OC` (centres undefined) gave BAZ2B block -28.3%, GCN5L2 inh -6.1%, PLK1 PBD inh -7.8%, JMJD2A Tudor inh -31.9%, HP1b chromo inh 6.8% and PI5P4K alpha inh -4.9.
For CC1CCCN(C(=O)C2CCN(S(=O)(=O)c3cccs3)CC2)C1 (centres undefined) the results were BAZ2B block 6.5%, GCN5L2 inh -11.0%, PLK1 PBD inh -5.7%, JMJD2A Tudor inh -11.0%, HP1b chromo inh 25.3% and PI5P4K alpha inh -5.2.
Screening CN(C)c1ccc(NC(=O)c2cn(-c3ccccc3)nc2-c2cccs2)cc1 returned BAZ2B block 35.5µM*, GCN5L2 inh -5.2%, PLK1 PBD inh -1.7%, JMJD2A Tudor inh 14.1µM* and HP1b chromo inh inconclusive.
Screening C/C(=N\NC(=O)c1cc2ccccc2cc1O)c1cccs1 returned BAZ2B block -18.8%, GCN5L2 inh -6.1%, PLK1 PBD inh -12.7%, JMJD2A Tudor inh -16.3%, HP1b chromo inh 1.0% and PI5P4K alpha inh -14.5.
Screening COc1ccc(Br)cc1/C=N/n1c(COc2ccccc2)n[nH]c1=S returned BAZ2B block 0.9%, GCN5L2 inh 6.5%, PLK1 PBD inh -25.9%, JMJD2A Tudor inh -9.3%, HP1b chromo inh 12.0% and PI5P4K alpha inh -3.6.
For Cc1nnc(N/N=C/c2ccco2)n1N the results were BAZ2B block -5.2%, GCN5L2 inh -0.4%, PLK1 PBD inh -0.6%, JMJD2A Tudor inh 25.1µM*, HP1b chromo inh 10.4% and PI5P4K alpha inh 2.0.
`O=C(Nc1ccccc1)C1=C(c2ccccc2)S(=O)(=O)CCS1(=O)=O` gave BAZ2B block -13.7%, GCN5L2 inh -7.7%, PLK1 PBD inh 5.32µM*, JMJD2A Tudor inh -2.1%, HP1b chromo inh 55.3% and PI5P4K alpha inh 0.4.
Screening CC1CCCN(C/C=C/c2ccccc2[N+](=O)[O-])C1 (centres undefined) returned BAZ2B block 2.7%, GCN5L2 inh 0.2%, PLK1 PBD inh 4.8%, JMJD2A Tudor inh -20.4% and HP1b chromo inh 11.3%.
Screening CCOC(OCC)c1nc(N)[nH]c(=O)c1CCCCc1ccccc1 returned PLK1 PBD inh -3.0%, JMJD2A Tudor inh -15.2%, HP1b chromo inh 8.9%[57 µM] and PI5P4K alpha inh -51.7*.
Screening COC(=O)c1sccc1NC(=O)c1cccnc1 returned BAZ2B block 3.4%, PLK1 PBD inh 26.7µM*, JMJD2A Tudor inh 89.1µM*, HP1b chromo inh -1.4% and PI5P4K alpha inh -0.1.
For CCc1nc2ccc(C(=O)N(C)CCCN(C)C)cn2c1N(C)Cc1cc2ccccc2s1 the results were PLK1 PBD inh -3.9% and PI5P4K alpha inh -3.2.
Screening CCOC(=O)N1CCN(C(=O)c2ccc(OC)c(OC)c2)CC1 returned BAZ2B block -30.4%, GCN5L2 inh -12.4%, PLK1 PBD inh -4.2%, JMJD2A Tudor inh -10.4%, HP1b chromo inh 18.2% and PI5P4K alpha inh 2.6.
`COc1ccccc1-c1nc(COc2ccc(Cl)cc2Cl)no1` gave BAZ2B block 93.7%, GCN5L2 inh 2.2%, PLK1 PBD inh 4.5%, JMJD2A Tudor inh 95.8%, HP1b chromo inh 197.3% and PI5P4K alpha inh 28.4.
`COc1ccc(OCc2n[nH]c(=S)n2-c2ccc(C)cc2)cc1` gave BAZ2B block -32.5%, GCN5L2 inh 0.1%, PLK1 PBD inh 3.2%, JMJD2A Tudor inh inconclusive, HP1b chromo inh 6.9% and PI5P4K alpha inh -5.1.
